Each structure is given as a SMILES string. Screen size: about 290,000 compounds; about 11,000 (3.8%) were called active. The sample holds actives, similar compounds and a random draw of the others, so the mix is not that of the screen. Unmarked numbers belong to inactive results.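 The calls were made as follows: active = mean replicate inhibition above about 79%, with every replicate also reaching it (limit read from the data); inconclusive = only one of the two criteria met; inactive = mean below limit and not every replicate reaching it.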

From PubChem BioAssay AID485317 (Broad Institute, 2010) come the findings set out here.

Chain of FAD-linked sulfhydryl oxidase ALR (Homo sapiens) (P55789 whole entry, looked up): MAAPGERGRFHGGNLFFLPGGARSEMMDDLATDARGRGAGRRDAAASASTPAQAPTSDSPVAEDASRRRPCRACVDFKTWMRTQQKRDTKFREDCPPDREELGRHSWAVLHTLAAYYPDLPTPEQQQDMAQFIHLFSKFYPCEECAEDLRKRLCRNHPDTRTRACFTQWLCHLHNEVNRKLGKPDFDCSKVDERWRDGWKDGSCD

The test addresses FAD-linked sulfhydryl oxidase ALR (Homo sapiens) (UniProt P55789). As to the kind of experiment: inhibitors of human ALR sulfhydryl oxidase, primary screen, biochemical, H2O2 detection, HRP-luminol luminescence, single point (AID 485317). Particulars: purified ALR, DTT oxidation, hits give high values, concentration not given here.
Turning to `CCOc1ccc(CC(=O)NCCS(=O)(=O)N2CCN(c3ccccc3)CC2)cc1`, the inhibition was -1.48%.

With `Cc1ccc(S(=O)(=O)Nc2ccc(F)c(S(=O)(=O)N3CCOCC3)c2)cc1`, the inhibition was -9.01%. Take `C/C(=N\Nc1nc2ccccc2[nH]1)c1cccs1`: the inhibition is 99% (active). Turning to `COc1ccc(N2CCN(Cc3nnc(-c4ccccc4)o3)CC2)cc1`, the inhibition was 35.1%. In the case of `Cc1ccsc1/C=C1\SC(N2CCOCC2)=NC1=O` it was -15.8%. Regarding `CN(Cc1ccccc1)C(=O)COC(=O)/C=C/c1ccc2c(c1)OCO2`, the inhibition is 0.927%. The figure for `CCN(CC)c1ccc(NC(=O)C2CCC(CNc3c(N4CCCC4)c(=O)c3=O)CC2)c(C)c1` (centres undefined) is 99.4% (active); for `O=C1N[C@@H](Cc2ccccc2)C(=O)N2[C@@H]3N(S(=O)(=O)c4ccc(F)cc4)c4ccccc4[C@]3(Br)C[C@@H]12` it is -1.43%.

`CCC1(c2ccccc2)NC(=O)N(CC(=O)c2ccc3c(c2)OCO3)C1=O` (centres undefined): the inhibition was 0.023%. `CSc1ccc(NC(=O)/C=C/C(=O)O)cc1`: the inhibition is 0.113%. Regarding `Cc1ccccc1-c1cc(C(=O)NCc2cccs2)n(CC2CC(c3cccnc3)=NO2)n1` (centres undefined), the inhibition is 8.05%. In the case of `COc1ccc(S(=O)(=O)N(C)C[C@@H]2Oc3ccc(NC(=O)Nc4c(C)noc4C)cc3C(=O)N([C@H](C)CO)C[C@@H]2C)cc1`, the inhibition was -1.21%.

Regarding `O=C(COC(=O)C1CC2CCCC(C1)C2=O)NC(=O)c1ccccc1` (centres undefined), the inhibition was 1.09%.

For `N#C/C(=C(/O)Cc1cccc2ccccc12)c1nc2ccccc2s1`, the inhibition is 4.12%.

Take `CCOc1ccc(NC(=O)CN2CCN(CC(=O)Nc3ccc(OC)cc3)CC2)cc1`: the inhibition is -10.2%. `O=C(Nc1ccccc1Cl)/C(Cl)=C(\Cl)S(=O)c1ccccc1` (centres undefined): the inhibition was 97.6% (active).

Turning to `CCNc1nc(NCC)nc(N/N=C/c2ccc(O)c(OC)c2)n1`, the inhibition is 99.1% (active). For `CCc1ccc(-c2cc(C(=O)NCc3ccco3)c3ccccc3n2)s1`, the inhibition is 52.8%. Turning to `N#C/C(=C\c1ccc(-c2cccc([N+](=O)[O-])c2)o1)C(=O)NCCN1CCOCC1`, the inhibition was -9.22%. In the case of `Cc1ccc(S(=O)(=O)N2CCN(C(=O)COC(=O)CNC(=O)c3ccc(C(C)(C)C)cc3)CC2)c(C)c1` it was -8.74%; in that of `C/C=C/c1ccc(OCC(=O)NNC(=O)CN(C)S(=O)(=O)c2ccc(C)cc2)c(OC)c1`, -17.6%. `O=C(O)c1ccccc1C(=O)Nc1nc(-c2ccccc2)cs1`: the inhibition was -5.73%.

Regarding `COc1ccc(-c2nc(SCC(=O)N3CCCC3)n[nH]2)cc1`, the inhibition was -0.237%. As to `O=C(Oc1ccc(-c2nnco2)cc1)c1ccc(F)c(S(=O)(=O)N2CCOCC2)c1`, the inhibition was -0.68%.

As to `O=C(CSCC(=O)Nc1cccc([N+](=O)[O-])c1)Nc1ccccc1`, the inhibition was -3.46%. In the case of `Cc1ccc(-n2[nH]c(C)c(/C=N/NC(=O)c3cccc([N+](=O)[O-])c3)c2=O)cc1C` it was 97% (active); in that of `Cc1ccc(S(=O)(=O)NC(C)C(=O)NCc2ccc(Cl)cc2)cc1` (centres undefined), 10.6%.

As for `CCN(CCNC(=O)C1=C(C)C(=O)OC12CCC(C)CC2)c1ccccc1` (centres undefined), the inhibition is 98.4% (active). On to `COc1ccc(/C=N/NC(=O)c2ccc(Cl)cc2)cc1COC(C)=O`, for which the inhibition was 5.91%. In the case of `Oc1c(C(c2ccco2)N2CCC3(CC2)OCCO3)sc2ncnn12` (centres undefined) it was -33.4%. For `N#Cc1c(-c2ccccc2)nc(SCc2cccc(C(F)(F)F)c2)[nH]c1=O`, the inhibition was 86.8% (active). The figure for `CCOC(=O)/C=C/c1ccc(C(F)(F)F)cc1S(=O)(=O)NC(C)(C)C` is 20.8%; for `O=C(COC(=O)/C=C/c1cccc(Cl)c1)NCc1cccs1` it is -15.2%. For the compound `Cc1cc(C)n(-c2ccc(C(=O)O)cc2[N+](=O)[O-])n1`, the inhibition was -3.49%. Take `Cc1ccc(CNC(=O)c2c(-c3ccccc3)noc2C)cc1`: the inhibition is -6.06%. For the compound `Cc1sc2ncnc(N3CCC(C(=O)Nc4ccc(F)cc4Cl)CC3)c2c1C`, the inhibition was 1.27%. `O=C(Nc1cccc(S(=O)(=O)NC2=NCCC2)c1)c1ccc(F)cc1F`: the inhibition is -7.53%. In the case of `Cc1cc(C(=O)O)ccc1[N+](=O)[O-]`, the inhibition was -8.6%. Turning to `Cc1ccc(NC(=O)CN2CCC3(O)CCCCC3C2c2ccc3c(c2)OCO3)c(C)c1` (centres undefined), the inhibition was 6.21%.

`Cn1c(CC(=O)Nc2ccccc2)nnc1SCC(=O)c1ccccc1`: the inhibition is -3.26%. Regarding `Cc1csc(=O)n1CC(=O)Nc1ccc(S(C)(=O)=O)cc1`, the inhibition was 2.59%. As for `CC(=O)c1ccc(N2CCN(C(=O)CCc3ccccc3)CC2)cc1`, the inhibition was 16.1%.

In the case of `Cc1cccc(C(=O)N2CCC(c3nc4ccccc4s3)CC2)c1`, the inhibition was -11.6%. In the case of `Nc1nc(SCC(=O)NNc2c(Cl)cc(Cl)cc2Cl)n[nH]1`, the inhibition was 95.6% (active). Regarding `CCCc1nc2ccccc2c(=O)n1NC(=O)c1c(O)c2ccccc2[nH]c1=O`, the inhibition was -6.61%. `COc1ccc(C(=O)Nc2ccccc2C(=O)NCc2ccco2)cc1`: the inhibition is -4.1%. Take `CCc1ccc(NC(=O)Cn2ncn3c(cc4ccccc43)c2=O)cc1`: the inhibition is 3.26%. Regarding `CCNC(=O)CSc1nc(-c2ccccc2)cs1`, the inhibition was -7.87%. `CC(=O)Nc1cccc(C(=O)OCC(=O)NCc2cc(C)c(O)c(C)c2)c1`: the inhibition is 25.7%. `COc1ccc(S(=O)(=O)N(C)C[C@H]2Oc3ccc(NS(=O)(=O)c4cccs4)cc3CC(=O)N([C@H](C)CO)C[C@H]2C)cc1`: the inhibition was -0.0995%.

Consider `COc1ccc(C(O)(C2CCCCC2)C(CN2CCCC2)c2ccccc2)cc1` (centres undefined), for which the inhibition was -2.71%. The figure for `NS(=O)(=O)c1ccc(NC(=O)COC(=O)C2(c3ccc(F)cc3)CCCC2)cc1` is -14.8%; for `COc1cccc(NC(=O)CN2CCN(CC(=O)Nc3ccccc3Cl)CC2)c1` it is -2.36%; for `COc1cccc(-c2nc(CS(=O)CC(=O)NCc3ccc(F)cc3)c(C)o2)c1` (centres undefined) it is 98.8% (active). The figure for `C=CCNC(=O)COc1coc(CN2CCN(Cc3ccccc3)CC2)cc1=O` is -3.07%. `CCCCCCSc1ccc([C@@H]2[C@H]3C(=O)N(CC)C(=O)[C@H]3[C@]3(C(=O)OC)CCCCN23)cc1`: the inhibition was 3.32%. As for `O=C(Nc1ccccc1N1CCCCC1)c1ccc2nccnc2c1`, the inhibition was -6.64%. On to `Cc1ccc(Nc2ncnc3c2cnn3C)c(C)c1`, for which the inhibition is -4.69%. In the case of `COc1ccc(NC(=O)/C(Cl)=C(/Cl)S(=O)Cc2ccc(C)cc2)cn1` (centres undefined) it was 99.1% (active).

`COc1ccccc1C1=CC(=O)C[C@H](c2ccc(F)cc2)C1`: the inhibition was -1.43%. For the compound `Cc1ccc(CN2CC(C(=O)NNC(=O)Cn3ccc(C(F)(F)F)n3)CC2=O)cc1` (centres undefined), the inhibition is -1.18%.

As for `Cc1ccc(/C=N/NC(=O)CSc2ccccn2)o1`, the inhibition is 3.05%. Turning to `O=C(N/N=C/c1ccc2c(c1)OCO2)c1ccc(Cn2cc([N+](=O)[O-])cn2)o1`, the inhibition is 29.3%. On to `COc1cc(/C=C/C(=O)OCC(=O)NCCCc2ccccc2)ccc1O`, for which the inhibition was 92.7% (active). As to `O=C(N[C@@H]1C/C=C\C[C@@H](CC(=O)N(CCO)Cc2ccccc2)C(=O)N[C@H](Cc2ccccc2)COC1=O)OCC1c2ccccc2-c2ccccc21`, the inhibition is 5.13%. For the compound `Cc1cc(NC(=O)COc2ccc(Cl)cc2Cl)n(CCC#N)n1`, the inhibition was -11.3%. For the compound `O=C1C=C(c2cccc(Cl)c2O)C[C@@H](c2ccc(F)cc2)C1`, the inhibition was 19.8%. Regarding `Cc1nnc(SCC2=C(C(=O)O)N3C(=O)C(NC(=O)Cn4nc(C)c(Cl)c4C)C3SC2)s1` (centres undefined), the inhibition is -10.4%. As to `COc1cc(/C=C/C(=O)OCC(=O)Nc2cccc(Oc3ccccc3)c2)ccc1O`, the inhibition is -5.43%.

In the case of `CC1CCCN(C(=O)c2cc(-c3ccco3)nc3ccccc23)C1` (centres undefined), the inhibition was 6.96%. The figure for `O=C(COC(=O)c1ccc(F)cc1)Nc1ccc2c(c1)OCO2` is -9.08%; for `COc1ccc(NS(=O)(=O)c2cc(NC(=O)COc3ccccc3F)ccc2OC)cc1` it is -2.82%; for `O=C(c1ccco1)N1CCN(c2cccc(Cl)c2)CC1` it is 12.7%.

Consider `O=C1/C(=C\c2cccnc2)CN(Cc2ccccc2)C/C1=C\c1cccnc1`, for which the inhibition is 96.1% (active). With `COc1cc(/C=C2\CCCc3c2nc2ccccc2c3C(=O)O)cc(Cl)c1O`, the inhibition is 98.2% (active). The figure for `C=CC[C@H](CC(=O)OC(C)(C)C)C(=O)OC[C@H]1CCCN1C(=O)[C@H](CC=C)CC(=O)N(CCO)Cc1ccccc1` is -5.27%. Turning to `Cc1nn(CC(=O)Nc2nc3ccccc3s2)c(C)c1[N+](=O)[O-]`, the inhibition is -2.85%. As to `Cc1ccc(NNC(=O)C2CCC2)cc1C`, the inhibition was 98.5% (active). As to `CCCCCCCNC(=O)C1(CC2CC(c3cccc(Br)c3)=NO2)CCN(C(=O)c2cc(OCC)c(OCC)c(OCC)c2)CC1` (centres undefined), the inhibition is -9.32%. In the case of `C=CCn1c(SCC(=O)CC(=O)OCC)nc2cc(C(=O)N3CCC(C(N)=O)CC3)ccc2c1=O` it was 26.8%. The figure for `COc1ccc(-c2nnc(SCC(=O)c3ccco3)n2-c2ccccc2)cc1` is -5.92%; for `O=C1CN(C(=O)COc2c(Cl)cccc2Cl)c2ccccc2N1` it is -8.36%. The figure for `CCCC(CNC(=O)COC(=O)C1=NNC(=O)CC1)c1ccc(Cl)cc1Cl` (centres undefined) is 0.0724%; for `Nn1c(SCC(=O)Nc2ccc3c(c2)CCC3)nnc1C1CC1` it is 98.6% (active). As to `CSc1ncccc1C(=O)Nc1ccc2c(c1)OCO2`, the inhibition is -7.77%. With `COc1ccc(C)cc1NC(=O)Nc1ccccc1SC`, the inhibition is -2.74%.

As to `CCn1c(SCc2ccccc2)nc2c(c1=O)SCC2`, the inhibition was 90.4% (active).

For the compound `O=C(/C=C/c1ccc(F)cc1)NC(=S)NNC(=O)c1cccnc1`, the inhibition is 91.2% (active).

`O=C(NCC#CCSc1nnc(-c2cccc3ccccc23)o1)c1cccs1`: the inhibition was -4.12%.
